PTPN22 inh 2: PTPN22 phosphatase inhibitors, primary screen, biochemical, DiFMUP fluorescence, 2 µM | inhibition, % at 2 µM | Tyrosine-protein phosphatase non-receptor type 22 (Homo sapiens), Q9Y2R2 | AID 640, 2007 | recombinant LYP catalytic domain | actives 0.21% (n = 96,000);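 active = inhibition at 2 µM at or above a set limit, the screen mean plus 3 SD, cut at about 24% in these data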;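 also: 0% = DMSO with enzyme and 100% = enzyme fully blocked by orthovanadate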
Target sequence (Q9Y2R2 whole entry, looked up, the tested form may be a part): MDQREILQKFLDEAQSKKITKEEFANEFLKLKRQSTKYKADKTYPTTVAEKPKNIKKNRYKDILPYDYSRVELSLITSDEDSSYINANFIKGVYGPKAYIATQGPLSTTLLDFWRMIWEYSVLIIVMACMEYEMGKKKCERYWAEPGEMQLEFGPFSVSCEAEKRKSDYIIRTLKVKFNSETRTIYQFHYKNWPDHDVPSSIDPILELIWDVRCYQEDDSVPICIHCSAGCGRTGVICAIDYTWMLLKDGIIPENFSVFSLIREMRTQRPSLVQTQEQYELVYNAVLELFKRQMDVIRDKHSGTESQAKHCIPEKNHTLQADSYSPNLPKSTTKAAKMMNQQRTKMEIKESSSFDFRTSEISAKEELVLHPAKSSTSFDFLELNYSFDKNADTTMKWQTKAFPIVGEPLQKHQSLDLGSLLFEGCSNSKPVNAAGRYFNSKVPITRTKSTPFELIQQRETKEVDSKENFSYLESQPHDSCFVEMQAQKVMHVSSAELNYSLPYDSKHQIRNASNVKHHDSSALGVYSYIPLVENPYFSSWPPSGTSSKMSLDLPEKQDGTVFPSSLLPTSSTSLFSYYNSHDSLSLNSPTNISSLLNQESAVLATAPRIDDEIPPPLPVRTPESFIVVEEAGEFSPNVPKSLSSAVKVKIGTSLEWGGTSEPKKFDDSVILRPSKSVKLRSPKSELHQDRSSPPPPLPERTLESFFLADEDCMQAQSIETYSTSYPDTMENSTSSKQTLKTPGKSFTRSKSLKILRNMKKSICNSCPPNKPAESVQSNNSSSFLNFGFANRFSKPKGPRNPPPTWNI
LYP act: LYP phosphatase activators, primary screen, biochemical, DiFMUP fluorescence, 2 µM. Tyrosine-protein phosphatase non-receptor type 22 (Homo sapiens), Q9Y2R2. recombinant LYP; 0 = plate median, 100 = signal doubled. activation, % at 2 µM. actives 0.11% (n = 96,000). AID 697, 2007;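 active = activation at 2 µM above a set limit, the mean plus 5 SD, cut at about 37% in these data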
MRP resist rev: reversal of MRP1-mediated doxorubicin resistance, primary screen, H69AR cells, doxorubicin co-treatment | H69AR cells + 2 uM doxorubicin, CellTiter-Glo, 72 h | differential viability (reversal), % at 10 µM | actives 0.04% (n = 85,000);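 active = viability drop by adding the cancer drug above about 55%, with treated viability meeting a 40% cutoff, limit read from the data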;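 also: viability without doxorubicin minus viability with 2 µM doxorubicin for each compound; larger differential means the compound sensitizes cells more to doxorubicin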
MRP1 act: H69AR viability gain despite doxorubicin, primary screen, MRP-1 activator project, H69AR cells, CellTiter-Glo | AID 799, 2007 | viability rescue | actives 0.61% (n = 140,000) | viability increase, % at 10 µM;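 active = viability gain under doxorubicin at or above a set limit, the compound median plus 3 SD, cut at about 4.7% in these data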;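 also: MRP-1 overexpressing cells given doxorubicin 25 µM after compound pretreatment; 18-22 h compound pretreatment then 72 h with doxorubicin before readout; 0% = doxorubicin-only wells and 100% = vehicle-treated cells without doxorubicin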
FAK inh: FAK kinase inhibitors, primary screen, biochemical; inhibition, %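 (tested at 7 µM)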; AID 727, 2007; actives 0.84% (n = 97,000); Focal adhesion kinase 1 (Homo sapiens), Q05397; biochemical FAK kinase activity assay; in the data active = inhibition above about 19%;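 also: 0% = DMSO and 100% = reference compound high control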
PLAP act: PLAP enzyme activators, biochemical, luminescence, HTS | Alkaline phosphatase, placental type (Homo sapiens), P05187 | purified PLAP enzyme, luminescent substrate read-out; stronger effect = higher value | activation fold at 20 µM | actives 1.2% (n = 96,000) | AID 696, 2007; in the data active = activation fold above about 2
Starred values were filed as active, the others as inactive; nt = no result given. Only some compounds are listed: those with a hit (about 2.2% of all), similar ones and a draw of the others.

SMILES	PTPN22 inh 2	LYP act	MRP resist rev	MRP1 act	FAK inh	PLAP act
O=C(CSc1ncccc1-c1nc2ccccc2[nH]1)NCc1ccco1	3	-5	-10	-4	6	2*
CC(C)NC(=S)N/N=C/c1cc(Br)ccc1O	nt	nt	nt	5.0*	nt	nt
Nc1ccccc1SCc1cn2ccccc2n1	nt	nt	nt	-1	nt	nt
Cc1ccnc(NS(=O)(=O)c2ccc(NC(=O)c3cc(-c4ccc(Br)cc4)nc4ccccc34)cc2)n1	nt	nt	nt	2	nt	nt
COCCCn1c(N)c(-c2nc3ccccc3n2C)c2nc3ccccc3nc21	9	-8	-13	-1	0	2*
Cn1cc(C(=O)N2CCc3ccccc32)cn1	nt	nt	nt	-2	nt	nt
COc1cccc(N=Nc2c(=O)[nH]n3c(=O)c4c([nH]c23)CCC4)c1	nt	nt	nt	1	nt	nt
CN(CC(O)COc1c(F)cc(Br)cc1F)C1CCCCC1 (stereo not given)	nt	nt	nt	-3	nt	nt
O=C(CN1CCN(S(=O)(=O)c2ccc(Cl)cc2)CC1)NC(=O)NC1CCCCC1	-4	1	nt	-1	0	2*
Cc1ccc(S(=O)(=O)N2CCc3ccccc3C2CN2C(=O)c3ccccc3C2=O)cc1 (stereo not given)	9	-5	nt	-1	4	1.5
Cc1ccc(-c2ccc(/C=N\NC(=O)C3C(=O)NCC3c3ccccc3)o2)cc1Cl (stereo not given)	1	-5	nt	-3	2	2.1*
COc1ccc(-c2[nH]ncc2-c2cnc(C)s2)c(O)c1	-1	-2	21	0	0	2.9*
COc1ccc2nc(Nc3nc(CSc4nnnn4-c4ccccc4)cc(=O)[nH]3)nc(C)c2c1	6	-8	-1	-5	-2	2.2*
Cc1ccccc1CSc1nsc(N)n1	2	1	0	-1	0	1.1
COc1ccccc1OCC(=O)NCCSCc1cccc(Cl)c1	nt	nt	nt	0	nt	nt
CCOc1ccc(NC(=O)CNC(=O)c2cn(-c3ccccc3OC)c(=O)c3ccccc23)cc1	-14	11	12	-2	-1	2*
O=C(Cn1c(-c2cncs2)nc2ccccc21)NCCc1ccccc1	-6	4	-56	-2	3	0.8
Cc1ccc(NC(=S)NNC(=O)c2nn(C)c(C)c2Cl)cc1	14	-12	nt	1	3	2.3*
Cc1onc(-c2ccccc2)c1C(=O)OCC(=O)Nc1ccc2c(c1)OCO2	5	-6	13	2	-4	0.8
O=C(CSc1ccc2ccccc2c1)Nc1ccc(S(=O)(=O)Nc2nccs2)cc1	nt	nt	nt	-2	nt	nt
CCCn1cnc2c(sc3nc4c(cc32)CSC(C)(C)C4)c1=O	-3	1	nt	1	1	1
Cc1onc(-c2ccccc2Cl)c1C(=O)Nc1sc2c(c1C(N)=O)CCC(C)C2 (stereo not given)	1	0	11	4.8*	1	nt
Cc1cccc(N2C(=O)CC(N3CCN(c4ccccc4)CC3)C2=O)c1 (stereo not given)	-15	14	-7	0	-2	1.5
Fc1ccc(-n2nnnc2-c2cnc(-c3cccs3)nc2C(F)(F)F)cc1	14	-10	nt	5.1*	7	1
CCc1ccc(S(=O)(=O)NCc2cn3cccc(C)c3n2)s1	-6	5	nt	-1	4	1.7
SMILES	PTPN22 inh 2	LYP act	MRP resist rev	MRP1 act	FAK inh	PLAP act
O=C(Nc1nc(-c2ccccn2)cs1)c1ncc(Cl)c(Cl)c1Cl	27*	-26	-6	0	-7	1
CCOc1ccc2c(c1)c(N=O)c(O)n2C	nt	nt	nt	6.0*	nt	nt
NC(=O)c1ccsc1NC(=O)c1cccs1	6	-8	5	nt	28*	nt
CCOC(=O)C1=C(C)Nc2ncnn2C1c1cccnc1 (stereo not given)	10	-10	-12	177*	-7	1.1
CC1CCc2c(C(=O)Nc3nccs3)csc2C1 (stereo not given)	65*	-64	4	-2	5	0.9
CCOc1ccc2[nH]c3c(N4CCN(c5ccccn5)CC4)ncnc3c2c1	-4	4	nt	-2	2	0.7
COC(=O)N/N=C/c1ccc(-c2cccc(Cl)c2)o1	nt	nt	nt	4.8*	nt	nt
CCC1(C)Cc2c(sc3nnn(CC(=O)Nc4ccc(C)cc4)c(=O)c23)CO1 (stereo not given)	-4	8	nt	9.7*	0	1
CCCCNS(=O)(=O)c1ccc(NC(=O)C(Sc2ccccc2)c2ccccc2)cc1 (stereo not given)	nt	nt	nt	-5	nt	nt
O=C1Nc2ccccc2/C1=N\c1sc2c(c1C(=O)Nc1ccccc1)CCCC2	8	-9	4	-7	1	nt
O=C1N=C(c2ccccc2)S/C1=C\c1cccs1	7	-7	-12	6.7*	-3	0.9
CCc1nnc(NC(=O)C2CCCN2S(=O)(=O)c2ccc(C)cc2)s1 (stereo not given)	-8	3	-12	6.8*	-6	1
C#CCn1c(=NC(=O)c2cc(-c3cccs3)nc3ccccc23)sc2cc(S(N)(=O)=O)ccc21	nt	nt	nt	-2	nt	nt
O=C(CN(C(=O)Cn1nnc(-c2ccccc2F)n1)c1cccc2c1CCCC2)NCc1ccccc1	7	-9	nt	0	2	nt
O=C(O)c1ccccc1C(=O)Nc1ccc(S(=O)(=O)NC2CCCCC2)cc1	nt	nt	nt	1	nt	nt
COC(=O)c1cc(C(=O)c2ccc(Cl)cc2Cl)cn1C	6	-2	nt	-1	3	0.9
CN(C(=S)Nc1ccc(F)cc1)C1(c2ccccc2Cl)CCCCC1=O (stereo not given)	2	0	4	-3	-5	0.9
Cc1ccc(C(=O)NCC(=O)OCC(=O)Nc2ccccc2[N+](=O)[O-])cc1	nt	nt	nt	-1	nt	nt
O=[N+]([O-])c1cccc(/C=N\N2CCN(Cc3ccccc3Cl)CC2)c1	-8	8	13	4.8*	-2	nt
S=c1[nH]nc(-c2ccncc2)n1Cc1ccccc1	5	-8	-1	-2	-6	2*
CCc1nnc(NC(=O)CCC(=O)NC2CCCc3ccccc32)s1 (stereo not given)	nt	nt	nt	0	nt	nt

High-throughput results (PubChem)
